Assay results from PubChem BioAssay AID774 (SRMLSC, 2007).
About 15 (0.02%) of roughly 65,000 compounds were called active.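 Rule for the calls: active = single-dose screening hits from any of four coupled enzyme assays that gave an IC50 when retested across doses; inconclusive = no clear call, values can overlap the other calls; inactive = the rest.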 Only a sample is shown. Non-standard residues stand in square brackets, D forms with d. Residues, ends and D or L forms follow the SMILES beside them. ξ: configuration not given here. ξV = CC(C)C(N)C(=O)O

Assay: NADH-endpoint coupling enzyme inhibition profiling – biochemical, MLSMR library, artefact control, profiling panel (AID 774);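 note: the DPM-DC format reads NADH fluorescence rather than 340 nm absorbance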
Details: coupled PK/LDH NADH assays, four targets; at 10 µM; stronger effect = higher value

inhibition, inactive:
CC(C)[C@H](NC(=O)Nc1ccc(S(N)(=O)=O)cc1)C(=O)O 2%
C/C(N)=C(\C#N)C(=O)NCCc1ccccn1 5%
O=C(Cn1c(=O)sc2ccccc21)Nc1nc2c(s1)CCCC2 5%
c1ccc2c(c1)OCC(c1nn3cnnc3s1)O2 (stereo not drawn) 3%
COc1cccc(-c2cc3nc4c(c(N5CCC6(CC5)OCCO6)n3n2)CCCC4)c1 4%
C=CCc1cccc2cc(C(=O)N3CCN(C(=O)OCC)CC3)c(=O)oc12 4%
CCOC(=O)CC1C(=O)NCCN1C(=O)COc1ccc(Br)cc1C (stereo not drawn) 4%
Cc1nn(-c2ccccc2)c2[nH]c(C(F)(F)F)cc(=O)c12 3%
O=[n+]1c2c(n([O-])c3cc(Br)ccc31)CCC2 5%
CC(C)CCNc1nc(N2CCCC2)c2c(c1C#N)CCN(C)C2 7%
COc1ccc(N2C(=O)CCC(C(=O)Nc3ccccn3)C2c2ccc(OC)c(OC)c2)cc1 (stereo not drawn) 2%
Cc1ccc(S(=O)(=O)c2nc(NCCCn3ccnc3)sc2Cl)cc1 6%
COc1ccc(N(CC(=O)NC(C)(C)C)C(=O)c2ccco2)cc1 1%
CCOC(=O)c1[nH]c2ccccc2c1N=C(C)N(CC)CC 4%
COc1cccc2c(C)c(C(=O)O)[nH]c12 14%
COCCCNC(=O)c1c(F)c(F)c(F)c(F)c1F 5%
O=C(CCn1c(=O)oc2ccccc21)Nc1ccon1 5%
COc1cc(C2C(C(=O)Nc3ccc(F)cc3)=C(C)Nc3nc(CCCO)nn32)cc(OC)c1OC (stereo not drawn) 9%
OCCCN1c2ccccc2Nc2nnc(-c3ccccc3)cc21 2%
C=C1c2cc(CC)ccc2NC(=O)N1c1ccc(C)cc1 4%
CCc1nnc(NC(=O)CCC(=O)O)s1 1%
COc1cc(-c2nnc(Cn3cc(C(F)(F)F)ccc3=O)o2)cc(OC)c1OC 4%
CCOP1(=O)C=C(C(C)(C)C)OC1c1ccc(F)cc1 (stereo not drawn) 5%
CCN(CC)C(=O)CSc1nnc(-c2ccc(S(=O)(=O)NCc3ccccc3Cl)cc2)o1 6%
CCc1c(C)n([O-])c2c([n+]1=O)CCCCC2 4%
Cc1noc(NS(=O)(=O)c2ccc(N3CC(O)=C(c4ccccc4)C3=N)cc2)c1C 4%
Cn1c(NC(=O)c2ccc3c(c2)OCO3)cc(=O)n(C)c1=O 7%
COC(=O)Cc1c(C)c2ccc(OCC(=O)NCc3ccc4c(c3)OCO4)cc2oc1=O 10%
O=C(CSc1nc2ncccc2[nH]1)Nc1ccc2c(c1)OCCO2 1%
CNC(=O)CSc1nnnn1-c1ccc(C)cc1C 2%
CCC(C(=O)Nc1ncccn1)(C(F)(F)F)C(F)(F)F 1%
COc1ccc(C2/C(=C(/O)c3ccccc3)C(=O)C(=O)N2c2ncccn2)cc1OC (stereo not drawn) 1%
O=C(COC(=O)c1ccccc1C(=O)c1ccccc1)c1ccco1 4%
Cc1cc(C)n(C(=O)c2ccc(S(=O)(=O)N3CCCC3)cc2)n1 4%
CC1(C)CCCC2=C1CC1C(=O)N(c3ccccc3)C(=O)C1C2 (stereo not drawn) 6%
Cc1ccc2cccc(O)c2[n+]1[O-] 10%
CCOc1ccccc1-n1c(SCC(=O)N2CCCC2)nnc1-c1ccoc1C 4%
O=C(CN1C(=O)C2C3C=CC(C3)C2C1=O)NCC1COc2ccccc2O1 (stereo not drawn) 8%
Cn1nnnc1SCc1cc(=O)[nH]c2ccccc12 6%
Cc1cc(OCCN2CCCC2)ccc1C(C)C 14%
CC1(C)CC(=O)c2sc(N)nc2C1 3%
CCOC(=O)C1CCN(C(=O)Cn2cc(C#N)c3ccccc32)CC1 5%
COc1ccc(-c2nn(-c3ccccc3)cc2C(=O)Nc2nc(CC(C)=O)ns2)cc1 4%
CCOC(=O)CCCNC(=O)CN1C(=O)NC(CCc2ccccc2)C1=O (stereo not drawn) 5%
Cc1ccc(CCn2c3c(c4ccccc42)CN(C)CC3)cn1 2%
CC(C)C1Cc2c(sc3c2c(=O)n(-c2ccccc2)c2nncn32)CO1 (stereo not drawn) 3%
CN1c2ccccc2-c2nc3ccccc3n2C1c1ccco1 (stereo not drawn) 6%
C=CCn1c(COc2ccccc2)nnc1SCC(=O)NCC(=O)OCC 3%
Cc1cccc(OCC(O)Cn2c(=N)n(CCN3CCOCC3)c3ccccc32)c1 (stereo not drawn) 6%
C/C(=C\c1ccco1)C1Nc2cccc3cccc(c23)N1 10%
Cc1cc(NC(=O)Nc2ccccc2)n(-c2ccccc2)n1 1%
COc1ccc(Br)cc1/C=N/n1c(C)nnc1C 6%
O=C(Nc1ccccc1N1CCN(C(=O)c2ccccc2)CC1)c1ccc2c(c1)OCO2 4%
C=CCNc1nc(C)nc(OC)n1 3%
CCCCC(CC)C(=O)Nc1ccc(Cl)cn1 (stereo not drawn) 5%
CC(=O)c1c(N2CCOCC2)nc(=S)n(-c2cc(C)ccc2C)c1C 5%
CC(C)CCn1c(CN(C)Cc2ccccc2)nc2c1c(=O)n(C)c(=O)n2C 8%
COC(=O)c1ccc(C2CC(=O)Nc3cc(OC)c(OC)cc32)cc1 (stereo not drawn) 9%
CCOc1ccccc1NC(=O)C1CCC(CNc2c(N3CCOCC3)c(=O)c2=O)CC1 (stereo not drawn) 7%
O=C(CSc1ncccn1)NCCc1ccccc1 5%
COc1ccc(OC)c(NC(=O)CN2CCN(C(=O)c3ccco3)CC2)c1 3%
Cc1cccc(C)c1NC(=O)CCCSc1nnc(-c2ccco2)n1-c1ccccc1 3%
CCOC(=O)c1c(C(C#N)C#N)cc(C)nc1C 7%
Cc1cc(C)c(C(=O)CN2C(=O)CCC2=O)cc1C 5%
Oc1c(C(c2ccco2)N2CCC3(CC2)OCCO3)sc2ncnn12 (stereo not drawn) 3%
CCOC(=O)c1cc2cc(-c3c(C(=O)OCC)oc4cc(O)cc(O)c4c3=O)ccc2o1 3%
O=C(NC1=NCCS1)c1ccc(Cl)s1 10%
c1ccc(-c2noc(-c3cccs3)n2)nc1 3%
CCCOC(=O)Nc1sc2c(c1C(=O)OCC)CCC2 5%
O.O.O.O=S(=O)([O-])OC[C@H]1O[C@@H](O[C@]2(COS(=O)(=O)[O-])O[C@H](OS(=O)(=O)[O-])[C@@H](OS(=O)(=O)[O-])[C@@H]2OS(=O)(=O)[O-])[C@H](OS(=O)(=O)[O-])[C@@H](OS(=O)(=O)[O-])[C@@H]1OS(=O)(=O)[O-].[Al] 1%
CC(=O)c1c(C)n([O-])c2ccccc2[n+]1=O 5%
Cc1ccc2[nH]c3c(c2c1)CN(C(=O)CN1CCN(c2ccccc2)CC1)CC3 3%
CCn1c(SCC(=O)NCc2ccco2)nnc1-c1ccc(N)cc1 3%
COc1ccc2c3c(c(=O)oc2c1OCC(=O)C(C)(C)C)CCCC3 4%
O=C(O)c1ccc(F)c(S(=O)(=O)Nc2ccccc2)c1 6%
CC1CN(Cc2nc3c(c(=O)n(C)c(=O)n3C)n2Cc2cccc(Cl)c2)CC(C)O1 (stereo not drawn) 5%
CC(=O)NC(C(=O)NCC(N)=O)C(C)C (stereo not drawn) (Ac-[ξV]-Gly-NH2) 4%
Cn1c(-c2ccc(C(=O)c3ccccc3)s2)nc2ccccc21 6%
O=C(Oc1ccc2c(c1)CCC2)N1CCOCC1 3%
O=P(c1ccc2c(c1)OCCO2)(N1CCOCC1)N1CCOCC1 0%
CCOc1ccc(OCC)c(NC(=O)C(NS(=O)(=O)c2ccc3c(c2)oc(=O)n3C)C(C)C)c1 (stereo not drawn) 7%
O=C(O)CN1C(=O)CC(Cc2ccccc2)C1=O (stereo not drawn) 1%
CCCc1cc(=O)oc2c(C)c(O)c(CN3CCCCC3)cc12 1%
CO/N=C(\C(=O)N[C@@H]1C(=O)N2C(C(=O)O)=C(COC(C)=O)CS[C@H]12)c1csc(N)n1 (stereo in doubt) 0%
Cc1noc(C)c1S(=O)(=O)N(CC(=O)NCc1ccc(Cl)cc1)c1ccc2c(c1)OCO2 9%
C=CCNC(=O)CCCC(=O)NCC=C 5%
CCCn1c(SCC(=O)Nc2cccc(C(=O)OCC)c2)nnc1-c1ccoc1C 7%
C=CCOc1nc2c(c(=O)n(C)c(=O)n2C)n1Cc1ccc(Cl)cc1Cl 8%
Fc1ccc2nc(Nc3nc4c(s3)CCCC4)sc2c1 3%
C=CCNC(=O)C1CC=CCC1C(=O)O (stereo not drawn) 4%
CCO/C([O-])=N/c1c[n+](N2CCOCC2)no1 1%
COC(=O)Cc1csc(Nc2c(C)n(C)n(-c3ccccc3)c2=O)n1 8%
COc1ccccc1C1/C(=C(/O)c2ccc(C)cc2)C(=O)C(=O)N1Cc1ccco1 (stereo not drawn) 10%
C=CCc1cccc2cc(C(=O)OCC)c(=O)oc12 6%
Cn1c(=O)c2c(nc(OCc3cccnc3)n2Cc2ccccc2)n(C)c1=O 3%
CCOc1ccc(OCC)c(NC(=O)CN(C)S(=O)(=O)c2cccc3nsnc23)c1 4%
O=C(OCC(O)C(O)COC(=O)c1ccccc1)c1ccccc1 (stereo not drawn) 5%
c1ccc2c(CNn3cnnc3)cccc2c1 3%
